In PubChem BioAssay AID528 (NMMLSC, 2006) one finds activation data, which are given here for 37 compounds.

In all, about 24,000 compounds went through this assay and fewer than 10 were called active. Not shown: some 9% with an inconclusive outcome.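 The calls were made as follows: active = fluorescent ligand binding to cells raised by more than 40% of the manganese-induced maximum; inconclusive = compound's own fluorescence above 85% of the ligand control signal; inactive = the rest.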 Only a sample is shown.

The experiment deals with Integrin alpha-4 (Homo sapiens) (UniProt P13612). As to the kind of experiment: increased LDV-FITC ligand binding on VLA-4 – Jurkat cells, flow cytometry, primary screen (AID 528).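 Also: 0% = ligand binding without compound and 100% = manganese-stimulated maximal binding.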 Conditions: stronger effect = higher value, screened at 10 µM (by protocol).
Integrin alpha-4 (Homo sapiens), sequence (P13612 whole entry, looked up): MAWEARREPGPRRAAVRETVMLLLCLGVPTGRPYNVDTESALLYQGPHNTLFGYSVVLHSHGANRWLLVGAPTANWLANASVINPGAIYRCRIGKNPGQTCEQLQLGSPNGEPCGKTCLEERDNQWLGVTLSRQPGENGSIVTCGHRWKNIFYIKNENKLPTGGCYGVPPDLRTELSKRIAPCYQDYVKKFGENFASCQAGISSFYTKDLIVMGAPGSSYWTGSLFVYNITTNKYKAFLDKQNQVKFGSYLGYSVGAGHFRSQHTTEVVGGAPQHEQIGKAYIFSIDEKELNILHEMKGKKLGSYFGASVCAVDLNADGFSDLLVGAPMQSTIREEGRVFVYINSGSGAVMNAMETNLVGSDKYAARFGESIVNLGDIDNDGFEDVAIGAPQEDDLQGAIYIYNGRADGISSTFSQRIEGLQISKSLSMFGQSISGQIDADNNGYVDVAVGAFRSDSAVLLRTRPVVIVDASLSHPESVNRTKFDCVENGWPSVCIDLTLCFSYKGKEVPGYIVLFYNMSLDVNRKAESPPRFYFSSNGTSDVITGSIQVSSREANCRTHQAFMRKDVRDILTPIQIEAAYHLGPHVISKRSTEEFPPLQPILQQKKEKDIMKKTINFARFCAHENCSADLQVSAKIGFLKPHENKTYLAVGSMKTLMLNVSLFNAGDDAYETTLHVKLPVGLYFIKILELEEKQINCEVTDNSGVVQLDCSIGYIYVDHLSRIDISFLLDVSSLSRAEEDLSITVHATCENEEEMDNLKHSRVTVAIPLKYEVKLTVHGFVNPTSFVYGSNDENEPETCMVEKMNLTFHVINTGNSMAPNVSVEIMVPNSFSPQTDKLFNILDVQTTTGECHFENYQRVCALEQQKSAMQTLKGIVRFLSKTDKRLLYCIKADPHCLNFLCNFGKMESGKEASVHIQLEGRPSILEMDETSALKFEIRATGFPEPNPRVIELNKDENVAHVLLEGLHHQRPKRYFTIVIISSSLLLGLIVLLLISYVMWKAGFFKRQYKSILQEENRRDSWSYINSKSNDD
For the compound `CCOC(=O)Cn1c(N)c(C(=O)OC)sc1=S`, the activation is -9% (inactive).

`CCOc1ccc(/C(O)=C2/C(=O)C(=O)N(Cc3cccnc3)C2c2ccc(N(C)C)cc2)c(C)c1` (configuration not stated): the activation was -4% (inactive).

For the compound `CCOC(=O)C1CCN(C(=O)C2CCN(S(=O)(=O)CC)CC2)CC1`, the activation was 0% (inactive).

As to `Cn1nnnc1SCc1cc(=O)[nH]c2ccccc12`, the activation is -4% (inactive).

Turning to `O=C(CC(NCCN1CCOCC1)C(=O)O)Nc1cccc(Cl)c1` (configuration not stated), the activation was 5% (inactive).

Take `CC(=O)Nc1cc(C(=O)O)ccc1S(=O)(=O)c1ccc(Cl)cc1`: the activation was 5% (inactive).

With `O=C(c1ccc(=O)[nH]c1)N(Cc1ccco1)C1(C(=O)NC2CCCCC2)CCCCC1`, the activation was 8% (inactive).

On to `COC(=O)c1cc(S(=O)(=O)NC2CCN(Cc3ccccc3)CC2)cn1C`, for which the activation is 12% (inactive).

Consider `CC(c1ccco1)N(C(=O)c1ccc(S(=O)(=O)N2CCCCC2)cc1)c1ccccn1` (configuration not stated), for which the activation is -5% (inactive).

Consider `O=C1CC(c2cccc(F)c2)C2=C(CCCC2=O)N1` (configuration not stated), for which the activation is 0% (inactive).

Consider `Cc1nc(NC(=O)C23CCC(C)(C(=O)O2)C3(C)C)sc1C` (configuration not stated), for which the activation is 2% (inactive).

Take `CC1Cc2nc(SCC(=O)Nc3ccccc3F)n(C)c(=O)c2S1` (configuration not stated): the activation was -5.7% (inactive).

As to `Cc1ccc(C)c(NS(=O)(=O)c2cc(Br)cnc2N)c1`, the activation was -9% (inactive).

In the case of `O=C1CC(c2cccc(Br)c2)C2=C(CCCC2=O)N1` (configuration not stated), the activation is -3% (inactive).

With `COc1cccc(NC(=O)Cn2cnc3sc(C)c(S(=O)(=O)N4CCN(C)CC4)c3c2=O)c1`, the activation is 1% (inactive).

In the case of `CCOC(=O)CSc1nnc(CNC(=O)c2cccs2)n1-c1ccccc1`, the activation is -4% (inactive).

In the case of `O=C1N=C(N2CCOCC2)CS1`, the activation was 5% (inactive).

With `C=CCOC(=O)C1=C(C)OC(N)=C(C#N)C1c1ccc(F)cc1` (configuration not stated), the activation was -2.5% (inactive).

Turning to `CCOC(=O)c1ccc(Nc2cc(C)nc3nc(C)nn23)cc1`, the activation is 5% (inactive).

Turning to `COCCCNC(=O)CCc1nc2cccnc2n1Cc1ccc(OC)cc1`, the activation was 4% (inactive).

Take `COc1cccc(Oc2ccc(N)cc2)c1`: the activation was 8% (inactive).

For `CCCN1CCN(C(=O)Cn2ncc3ccccc32)CC1`, the activation was 5% (inactive).

Take `Cc1cccc(N2CCN(C(=O)C3CCN(S(=O)(=O)c4cnc[nH]4)CC3)CC2)c1C`: the activation is 0% (inactive).

As for `COc1cccc(NC(=O)C2CCCN2C(=O)OCc2ccccc2)c1` (configuration not stated), the activation was -5% (inactive).

Turning to `CC(=O)c1c(C)[nH]c(C(=O)NCCCN2CCCC2)c1C`, the activation was 1% (inactive).

On to `COc1cc2[nH]c(=S)n(CCN3CCCCC3C)c(=O)c2cc1OC` (configuration not stated), for which the activation was -3% (inactive).

As to `Cn1c(=O)cc(OCCCC(=O)N2CCN(c3ccccn3)CC2)c2ccccc21`, the activation is -10% (inactive).

For `Cc1cccn2c(=O)c3cc(C(=O)NCc4ccccn4)n(C)c3nc12`, the activation was -2% (inactive).

Consider `Cc1nc(SCC(=O)Nc2cc(C)on2)c2c3c(sc2n1)CCCC3`, for which the activation is -3.5% (inactive).

Regarding `COc1ccc(C(=O)N(CCN2CCOCC2)CC(=O)NC2CCCC2)cc1OC`, the activation was 6.5% (inactive).

`O=C(CN1CCOc2ccccc21)N1CCC(Cc2ccccc2)CC1`: the activation is -1% (inactive).

Take `CCOC(=O)CSc1nnc(CNC(=O)Cc2ccccc2)n1-c1ccccc1OC`: the activation was -3% (inactive).

Turning to `CC1CCC(NS(=O)(=O)c2ccc3c(c2)n(C)c(=O)c(=O)n3C)CC1` (configuration not stated), the activation was 6% (inactive).

As to `COc1cc(OC)cc(-c2nc3nc(C)c(CCC(=O)NCc4ccco4)c(C)n3n2)c1`, the activation is -2.7% (inactive).

Take `Cc1cc(C)nc(-n2nc(C)cc2NC(=O)c2ccc(Br)o2)n1`: the activation was 1.5% (inactive).

`Cc1nc2ccc(NC(=O)N3CCC(c4ccccc4)C3)cc2nc1C` (configuration not stated): the activation was -3% (inactive).

In the case of `O=C(CNS(=O)(=O)c1ccc(Br)s1)NCc1ccc2c(c1)OCO2`, the activation is -4% (inactive).
